# Screens as filed in PubChem BioAssay.
# AHR activator = activates the human aryl hydrocarbon receptor; P35869; AHR-responsive luciferase reporter cells, luminescence; activation, % at 5 µM; 320,000 compounds, 2.5% hits; in the data active = activation above about 47%;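 also: 0% = vehicle wells and 100% = reference agonist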
# Target sequence (P35869 whole entry, looked up): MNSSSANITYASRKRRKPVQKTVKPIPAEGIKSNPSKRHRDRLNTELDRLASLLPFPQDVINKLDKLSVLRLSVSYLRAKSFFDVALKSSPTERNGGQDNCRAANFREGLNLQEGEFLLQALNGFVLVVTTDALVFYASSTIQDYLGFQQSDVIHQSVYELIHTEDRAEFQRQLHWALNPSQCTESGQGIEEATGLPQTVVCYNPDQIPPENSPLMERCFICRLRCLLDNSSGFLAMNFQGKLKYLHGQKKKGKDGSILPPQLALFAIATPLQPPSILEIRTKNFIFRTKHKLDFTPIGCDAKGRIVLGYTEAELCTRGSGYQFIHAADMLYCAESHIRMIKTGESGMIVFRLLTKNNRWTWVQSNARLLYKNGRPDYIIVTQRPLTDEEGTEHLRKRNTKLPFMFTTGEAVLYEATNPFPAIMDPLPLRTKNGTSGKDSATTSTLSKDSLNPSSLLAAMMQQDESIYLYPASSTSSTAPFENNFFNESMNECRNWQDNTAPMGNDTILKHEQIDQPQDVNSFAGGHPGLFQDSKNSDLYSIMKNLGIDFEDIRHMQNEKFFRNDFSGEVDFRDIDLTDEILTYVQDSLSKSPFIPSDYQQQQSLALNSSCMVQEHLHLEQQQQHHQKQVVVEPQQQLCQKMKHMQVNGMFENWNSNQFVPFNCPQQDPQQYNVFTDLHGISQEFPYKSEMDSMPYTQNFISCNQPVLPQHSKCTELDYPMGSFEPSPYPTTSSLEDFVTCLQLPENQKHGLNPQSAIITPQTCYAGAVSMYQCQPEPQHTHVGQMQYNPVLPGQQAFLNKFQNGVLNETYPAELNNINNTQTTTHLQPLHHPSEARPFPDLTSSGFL
# NTR1 ag = agonists of human neurotensin receptor NTR1; activation, % at 20 µM; 330,000 compounds, 0.17% hits; AID 493036; P30989; NTR1-U2OS beta-arrestin-GFP spot imaging, agonist mode;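 active = activation at or above 40% of the spot to cytoplasm intensity ratio, with at least 20 cells analyzed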;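 also: 0% = DMSO without peptide and 100% = 100 nM NTR1 peptide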
# SUMO Mot1 rescue = inhibitors of SUMOylation pathway: yeast Mot1-301 growth rescue; S. cerevisiae Mot1-301 growth rescue, ATP luminescence, 38.5C; percent above DMSO median, 100 means doubled; growth rescue, % at 18.8 µM; 320,000 compounds, 1% hits; AID 2716;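 active = every valid replicate shows activation above 250% relative to neutral control wells; inactive = the rest, any valid replicate at or below 250%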;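 also: OY570 slx delta 5 strain wells were the positive control but not used for scaling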
# AI-2 QS modul = modulates the Vibrio harveyi AI-2 quorum sensing system. 300,000 compounds, 0.4% hits. activity change, % at 7.5 µM. Vibrio harveyi JMH597 AI-2 luminescence/OD600 ratio, 9 h; active compounds read low; strain lacks LuxN and CqsS sensors; 0 = neutral-control median; in the data active = activity change below about -75%, passing the limit was not always enough;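 also: luminescence divided by OD600 gain over 9 h not by final OD600 alone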
# NR3A LBD binder = NR3A (human) ligand-binding domain modulation; Tm shift relative to glycine control, % at 25 µM; 340,000 compounds, 2.5% hits; AID 1259313; NR3A LBD differential scanning fluorimetry, Tm shift; 0% = protein alone, 100% = glycine-bound protein;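 active = melting temperature shift of at least 10% of the positive control shift, at one fixed dose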
# Cardio protect = modulators protecting cardiomyocytes from myocardial damage | H9c2 cardiomyocytes, H2O2 injury protection, ATPLite, 2 h | protection from H2O2 cell death, % at 20 µM | 360,000 compounds, 0.63% hits;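 active = compounds giving at least 50% protection of heart cells from peroxide-induced death in the single-dose screen, raw or plate-pattern-corrected value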;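 also: 0% = DMSO wells with peroxide and 100% = DMSO wells without peroxide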
# * hit, by the source's call; nt = no result given. The list is not random: actives were taken first. Their share in the collection is about 6.2%.
SMILES,AHR activator,NTR1 ag,SUMO Mot1 rescue,AI-2 QS modul,NR3A LBD binder,Cardio protect
[N-]=[N+]=CC(=O)CNC(=O)[C@@H](Cc1ccccc1)N1C(=O)c2ccccc2C1=O,2.0,-0.9,9.0,14.9,2.8,9.8
COC(=O)Cn1c2ccc(Cl)cc2c2nc(C)sc21,-0.6,-0.5,-10.8,2.0,2.4,8.8
COc1ccc(N2CCN(C(=O)c3ccncc3)CC2)cc1,-2.0,-1.9,4.7,6.7,-1.6,6.7
Cc1cc(C)n2nc(C(=O)NNC(=O)c3ccccc3)nc2n1,-0.9,0.4,-1.1,41.0,0.1,5.2
Cc1cc(C)cc(NC(=O)Nc2ccc3c(c2)N(C)C(=O)CS3)c1,70.7*,21.9,-7.7,-0.4,3.9,-8.8
CC(OC(=O)[C@@H](NC(=O)OCc1ccccc1)C(C)C)C(=O)Nc1ccc(N2CCOCC2)cc1 (stereo partly drawn),nt,nt,nt,nt,-2.4,24.3
Cc1ccc(CSc2ccc(-c3ccco3)nn2)cc1,0.0,0.1,-1.2,-86.5*,-0.1,-9.3
Cc1csc(NC(=O)c2ccc(C(=O)Nc3nc(C)cs3)cc2)n1,17.6,2.2,31.3,-0.8,nt,nt
Cc1cc(=O)oc2c1c(C)nn2-c1cccc(Cl)c1,71.4*,0.9,7.5,14.8,0.8,-1.5
CN(C)c1ccc(C(O)Cc2nc3ccccc3n2C)cc1 (stereo not drawn),60.1*,0.5,-55.2,1.2,3.4,-6.1
Fc1ccc(-n2nnc(-c3ccnc4ccccc34)n2)cc1,54.5*,-0.6,8.7,-3.6,0.9,-8.1
O=C(NC(=S)Nc1ccccc1O)c1cccnc1,58.3*,0.1,6.3,13.2,4.8,-3.4
N#Cc1c(NC(=O)c2cnccn2)sc2c1CCCC2,69.3*,-0.3,-12.9,11.7,-0.6,5.3
Nc1nc(-c2ccco2)nn1C(=O)c1ccc(Cl)cc1,1.9,1.3,6.6,33.8,-0.8,-3.0
COc1ccc(C)cc1NCc1cc(=O)oc2cc(-c3ccccc3)c(O)cc12,49.2*,2.7,-8.1,21.0,20.0*,6.7
OCCC1CN(Cc2cccn2-c2cccnc2)CCN1Cc1ccc(F)cc1 (stereo not drawn),4.1,-0.4,357.7*,43.5,-1.8,5.6
O=C(Nc1ccc(Nc2ccccc2)cc1)c1c(F)c(F)c(F)c(F)c1F,2.1,5.1,1.3,-3.7,14.9*,-6.5
Cc1nnc(SCC(=O)NC2CCCC(C)C2C)n1N (stereo not drawn),0.4,5.1,-18.2,nt,0.4,3.7
Cc1ccc(C2=N/C(=C/N3CCOCC3)C(=O)O2)cc1,57.2*,0.0,-7.3,15.4,-0.9,-1.2
O=C(CCc1nc2ccccc2c(=O)[nH]1)NCc1ccco1,0.8,0.3,150.1,19.9,-2.0,76.0*
CCCC(=O)NC(c1ccc(Cl)cc1Cl)c1ccc2cccnc2c1O (stereo not drawn),0.3,2.9,7.6,28.1,-5.2,32.7
CCOC(=O)C1=CCC(c2ccc(C#N)cc2)N(S(=O)(=O)c2ccc(C)cc2)C1 (stereo not drawn),nt,nt,nt,nt,nt,8.2
CCOc1ccccc1C(=O)N/N=C/c1c[nH]c2ccccc12,30.8,0.4,17.9,9.3,4.0,3.6
CCN(CC(=O)NC1CCS(=O)(=O)C1)C(C)C(=O)Nc1ccc(F)cc1 (stereo not drawn),4.0,-2.7,-8.4,nt,-4.1,2.0
C/C(N)=C(/C#N)C(=O)CSc1nnc(Nc2ccccc2)s1,17.0,1.0,-5.6,36.0,-23.3,56.8*
SMILES,AHR activator,NTR1 ag,SUMO Mot1 rescue,AI-2 QS modul,NR3A LBD binder,Cardio protect
O=C(N=Nc1c(O)[nH]c2ccccc12)c1cc(-c2ccc(F)cc2)n[nH]1,3.2,0.2,-11.4,20.2,19.3*,5.0
O=C(Nc1ccccc1O)c1c(O)c2c([nH]c1=O)CCCC2,56.8*,6.9,-0.6,-2.5,13.9*,-26.7
CC1(C(=O)OCC(=O)Nc2nnc(-c3ccccc3)o2)CC1(Cl)Cl (stereo not drawn),2.4,0.5,-12.9,35.9,-0.4,17.6
COc1ccc(/C=N/NC(=O)c2ccoc2C)cc1CN1CCN(c2ccc(F)cc2)CC1,73.3*,1.4,72.5,18.4,3.5,14.0
Cc1cc(C)n(C(=O)CNc2cccc(Cl)c2C)n1,0.9,-1.6,-12.3,8.2,10.2*,-2.7
O=C(c1cn(Cc2ccccc2)nc1-c1ccccc1)N1CCN(c2ccccn2)CC1,-0.4,0.7,-15.3,nt,-0.2,-1.0
CCn1c(Cc2ccccc2)nnc1SCC(=O)Nc1nc2ccccc2s1,7.5,0.3,-7.2,7.0,1.3,-2.1
CC1CCCC(NC(=O)c2ccc3c(c2)OCO3)C1C (stereo not drawn),70.4*,-1.4,41.1,19.2,2.1,-6.0
OC(c1ccccc1)c1ncc(-c2cccc(F)c2)[nH]1 (stereo not drawn),nt,nt,nt,nt,nt,-2.7
CCCCNc1cc(NC(C)=O)cc2cc(OC)c(OC)cc12,35.3,-1.9,-11.3,18.1,-2.6,-24.1
CS(=O)(=O)Nc1ccc(-c2cnc3cccnn23)cc1,nt,nt,nt,nt,nt,-0.3
NC(=O)C1CCN(C(=O)c2ccccc2SCC(=O)NCC2CCCCC2)CC1,19.1,-0.6,-17.1,12.3,-1.1,6.6
COc1ccc(/C=N/Nc2ncnc3c2[nH]c2ccccc23)c(OC)c1OC,72.2*,0.2,14.1,31.9,-1.3,0.1
O=C(CNc1ccc(F)cc1)N/N=C/c1c(O)ccc2ccccc12,16.4,14.2,4.0,28.1,27.1*,14.2
Cc1ccsc1C(=O)N1CCC1(C)C(=O)NS(=O)(=O)c1ccccc1 (stereo not drawn),nt,nt,nt,nt,nt,-0.6
COc1ccc(NC(=O)CCCNC(=O)c2ccc(Cl)cc2)cc1S(=O)(=O)N1CCCCC1,nt,nt,nt,nt,12.0*,-9.8
CC(=O)NC(C)c1cc(Cl)c2cccnc2c1O (stereo not drawn),4.7,8.0,-15.5,nt,-3.4,57.6*
CN(C)S(=O)(=O)c1ccc2nc(NC(=O)c3cccs3)sc2c1,5.8,-0.8,-14.8,15.5,2.5,-11.2
Cc1cc(N)c(-n2cc3c(=O)n(C)c(=O)n(C)c3c2)cc1C,55.7*,1.5,-0.8,-8.9,5.6,4.8
CCCNC(=S)Nc1ccc(Br)cc1,7.9,1.6,0.1,17.9,-2.8,-15.7
Cc1cccc(COc2ccc(/C=N/NC(=O)c3nnn(-c4nonc4N)c3CN3CCCCC3)cc2)c1,4.9,1.7,16.2,19.8,12.9*,-12.3
CN(C)S(=O)(=O)c1cccc(NC(=O)c2c[nH]c3ccccc23)c1,49.4*,1.2,28.3,1.3,9.9,22.9
Cn1c(=O)c2c(ncn2CC(=O)Nc2cc(S(=O)(=O)N3CCCCC3)ccc2O)n(C)c1=O,-2.7,-0.2,-9.1,nt,1.6,0.7
